Results as given in PubChem BioAssay (EPA / NIEHS).
Inconclusive results are not listed. Activity calls are given as the source filed them. The calls were made as follows: active = hit-call score of the fitted dose curve at least 0.9, where 1 is the maximum; inconclusive = response in the unintended direction; inactive = score below 0.9.

system: not listed separately; test: ACEA_ER_AUC_viability: ACEA Biosciences xCELLigence Real-Time Cell Analysis on Estrogen Receptor Agonism for Viability (AID 2283782);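 also: continuous compound exposure with impedance area under curve over 80 h; hit means loss of impedance signal meaning reduced cell growth or viability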
How it was run: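 T-47D human breast cells in phenol red-free RPMI1640 with 10% charcoal-stripped FBS were dosed with an 8-point 1:4 dilution series from 100 uM top final concentration, in duplicate. Impedance-based growth was followed for 80 h; AUC analysed versus DMSO.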

For `CCc1ccc(C)nc1`, which outcome is on record?
Its outcome is “inactive”.

For `CCCCCCCC/C=C\CCCCCCCC(=O)N(C)CC(=O)O`, which AC50 is on record?
Its AC50 is 83.4 µM (active).

Which AC50 does the source give for `O=C1C=CC(=O)N1c1ccc(Cc2ccc(N3C(=O)C=CC3=O)cc2)cc1` here?
Its AC50 is 25.1 µM (active).

Which outcome does the source give for `O=S(=O)(O)c1ccc(Cl)cc1` here?
The outcome was “inactive”.

For `CCCC(=O)OCC(COC(=O)CCC)OC(=O)CCC`, which outcome is on record?
Its outcome is “inactive”.

For `CCN=C1C=CC(=C(c2ccc(N(CC)CC)cc2)c2ccc(N(CC)CC)cc2)c2ccccc21`, which AC50 is on record?
Its AC50 is 5.37 µM (active).

Which outcome does the source give for `C#CC(O)CCC` (configuration not stated) here?
The outcome was “inactive”.

Which outcome does the source give for `CCCCCCCCCCCCCCCCC` here?
The outcome was “inactive”.

With `Brc1nc2ccccc2s1` as the compound, how does the outcome read?
Its outcome is “inactive”.

Which AC50 does the source give for `COCCOCCC[Si](C)(O[Si](C)(C)C)O[Si](C)(C)C` here?
The AC50 was 79.6 µM (active).

Which outcome does the source give for `NCC(F)(F)C(F)(F)C(F)(F)C(F)(F)C(F)(F)C(F)(F)F` here?
The outcome was “inactive”.

Which AC50 does the source give for `CCN=c1cc2oc3cc(NCC)c(C)cc3c(-c3ccccc3C(=O)OCC)c-2cc1C` here?
The AC50 was 5.61 µM (active).

With `CCOC(=O)CCC(C)=O` as the compound, how does the outcome read?
Its outcome is “inactive”.

With `CCCCCCCCCCCCC[N+](C)(C)Cc1ccccc1` as the compound, how does the AC50 read?
Its AC50 is 7.37 µM (active).

With `CCCCC(CC)COC(=O)c1ccc(N(C)C)cc1` (configuration not stated) as the compound, how does the AC50 read?
The AC50 was 87.8 µM (active).

Which AC50 does the source give for `O=C(c1ccccc1)c1ccc(Cl)cc1` here?
The AC50 was 28.4 µM (active).

For `O=C=Nc1cccc2c(N=C=O)cccc12`, which outcome is on record?
The outcome was “inactive”.

With `O=S(=O)(Cl)C(F)(F)C(F)(F)C(F)(F)C(F)(F)C(F)(F)C(F)(F)C(F)(F)C(F)(F)F` as the compound, how does the outcome read?
Its outcome is “inactive”.

For `O=C(O)CCC(F)(F)C(F)(F)C(F)(F)F`, which outcome is on record?
The outcome was “inactive”.

With `O=C=NCc1cccc(CN=C=O)c1` as the compound, how does the outcome read?
The outcome was “inactive”.

Which AC50 does the source give for `CCCCCCCCCc1ccc(OCCO)cc1` here?
The AC50 was 35.2 µM (active).

Which outcome does the source give for `COC(=O)c1ccc(C=O)cc1` here?
The outcome was “inactive”.

For `O=C(O)C(F)(F)C(F)(F)C(F)(F)OC(F)(C(F)(F)F)C(F)(F)F`, which outcome is on record?
The outcome was “inactive”.

With `OCCCCl` as the compound, how does the outcome read?
The outcome was “inactive”.

For `O=C1C=CC(=O)N1c1ccccc1`, which outcome is on record?
The outcome was “inactive”.

With `Cc1cc(=O)[nH]c(C(C)C)n1` as the compound, how does the outcome read?
Its outcome is “inactive”.

For `CCC(=O)OC(C)c1ccccc1` (configuration not stated), which AC50 is on record?
The AC50 was 79.9 µM (active).

For `OCCC(O)CO` (configuration not stated), which outcome is on record?
The outcome was “inactive”.

For `CC(C)OC(=O)COc1ccc(Cl)cc1Cl`, which AC50 is on record?
The AC50 was 66.8 µM (active).

With `CC(C)=CCCC(C)O` (configuration not stated) as the compound, how does the outcome read?
The outcome was “inactive”.

target: AR (gene 367) (UniProt P10275); test: ACEA_AR_agonist_80hr: ACEA Biosciences xCELLigence Real-Time Cell Analysis on Androgen Receptor Agonism for Proliferation (AID 2283783);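 also: hits increase impedance growth signal above DMSO baseline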
Sequence (P10275 whole entry, looked up): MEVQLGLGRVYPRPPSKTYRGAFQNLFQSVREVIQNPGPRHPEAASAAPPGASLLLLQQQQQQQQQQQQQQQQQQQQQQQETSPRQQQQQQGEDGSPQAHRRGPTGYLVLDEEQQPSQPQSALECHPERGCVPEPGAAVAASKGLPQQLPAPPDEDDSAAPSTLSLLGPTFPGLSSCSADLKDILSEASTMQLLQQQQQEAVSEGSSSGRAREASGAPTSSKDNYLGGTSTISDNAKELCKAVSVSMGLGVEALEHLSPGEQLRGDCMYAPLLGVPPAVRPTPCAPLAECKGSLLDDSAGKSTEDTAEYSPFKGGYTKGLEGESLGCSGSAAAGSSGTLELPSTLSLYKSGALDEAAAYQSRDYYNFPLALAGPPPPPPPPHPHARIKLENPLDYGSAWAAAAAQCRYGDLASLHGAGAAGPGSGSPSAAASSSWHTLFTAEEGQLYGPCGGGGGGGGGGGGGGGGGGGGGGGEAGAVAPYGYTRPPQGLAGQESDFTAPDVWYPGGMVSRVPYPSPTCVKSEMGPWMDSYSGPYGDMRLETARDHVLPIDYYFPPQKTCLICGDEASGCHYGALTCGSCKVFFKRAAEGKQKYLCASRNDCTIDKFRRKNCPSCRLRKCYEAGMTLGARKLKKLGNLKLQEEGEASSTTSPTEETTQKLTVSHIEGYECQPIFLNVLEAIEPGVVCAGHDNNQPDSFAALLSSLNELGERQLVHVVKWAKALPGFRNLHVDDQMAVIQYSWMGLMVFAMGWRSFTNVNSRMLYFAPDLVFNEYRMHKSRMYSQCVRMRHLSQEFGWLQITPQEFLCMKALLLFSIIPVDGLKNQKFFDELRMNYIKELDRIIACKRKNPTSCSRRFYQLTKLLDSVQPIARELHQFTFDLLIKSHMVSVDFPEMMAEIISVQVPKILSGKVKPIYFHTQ
How it was run: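 22Rv1 human prostate cancer cells were seeded after preconditioning in assay medium and monitored overnight, then dosed in an eight-point 1:4 dilution series from 100 uM (≤0.5% DMSO). Impedance-based growth was read at 80 h, gain-of-signal versus DMSO.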

For `OCC1CCCO1` (configuration not stated), which AC50 is on record?
Its AC50 is 0.585 µM (active).

Which outcome does the source give for `COCCOCCC[Si](C)(O[Si](C)(C)C)O[Si](C)(C)C` here?
Its outcome is “inactive”.

For `CCN=c1cc2oc3cc(NCC)c(C)cc3c(-c3ccccc3C(=O)OCC)c-2cc1C`, which outcome is on record?
The outcome was “inactive”.

With `CCCCCCCC/C=C\CCCCCCCC(=O)OCC(O)CO` (configuration not stated) as the compound, how does the AC50 read?
Its AC50 is 27.9 µM (active).

For `F[Si-2](F)(F)(F)(F)F`, which outcome is on record?
The outcome was “inactive”.

With `CCCCCCCCCCCCCC[P+](CCCC)(CCCC)CCCC` as the compound, how does the outcome read?
The outcome was “inactive”.

system: not listed separately; test: STM_H9_NormalizedViability: Cytotoxicity Assessment at 120 hours in the Stemina devTOX quickPredict H9 human embryonic stem cell (hESC)-based Assay (AID 2283784)
How it was run: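 Undifferentiated H9 hESCs kept pluripotent were exposed to compound, with media and chemical replaced every 24h. CellTiter-Fluor protease-substrate fluorescence was background-corrected and normalized per plate to the 0.1% DMSO vehicle; signal loss indicates reduced viability.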

For `CCN=C1C=CC(=C(c2ccc(N(CC)CC)cc2)c2ccc(N(CC)CC)cc2)c2ccccc21`, which AC50 is on record?
The AC50 was 0.165 µM (active).

With `CCN=c1cc2oc3cc(NCC)c(C)cc3c(-c3ccccc3C(=O)OCC)c-2cc1C` as the compound, how does the AC50 read?
The AC50 was 0.116 µM (active).

Which outcome does the source give for `CCCCC(CC)COC(=O)c1ccc(N(C)C)cc1` (configuration not stated) here?
The outcome was “inactive”.

target: AR (gene 367) (UniProt P10275); test: ACEA_AR_antagonist_80hr: ACEA Biosciences xCELLigence Real-Time Cell Analysis on Androgen Receptor Antagonism for Proliferation (AID 2283787);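 also: hits lower the impedance growth signal relative to DMSO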
How it was run: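 Impedance readout (RT-CES), 80 h post-dose; loss-of-signal vs DMSO baseline. 22Rv1 cells in assay medium. Compounds: 8-pt 1:4 series, max 100 uM final, up to 0.5% DMSO; n = 2.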

Which AC50 does the source give for `CCN=C1C=CC(=C(c2ccc(N(CC)CC)cc2)c2ccc(N(CC)CC)cc2)c2ccccc21` here?
Its AC50 is 0.131 µM (active).

For `CCN=c1cc2oc3cc(NCC)c(C)cc3c(-c3ccccc3C(=O)OCC)c-2cc1C`, which AC50 is on record?
The AC50 was 0.0436 µM (active).

Which AC50 does the source give for `CCCCCCCCCCCCC[N+](C)(C)Cc1ccccc1` here?
Its AC50 is 4.67 µM (active).

For `CCCCCCCC/C=C\CCCCCCCC(=O)OCC(O)CO` (configuration not stated), which outcome is on record?
Its outcome is “inactive”.

Which AC50 does the source give for `CCCCCCCCCc1ccc(OCCO)cc1` here?
The AC50 was 16.6 µM (active).

With `O=C1C=CC(=O)N1c1ccccc1` as the compound, how does the outcome read?
Its outcome is “inactive”.

For `F[Si-2](F)(F)(F)(F)F`, which outcome is on record?
Its outcome is “inactive”.

For `CCCCCCCCCCCCCC[P+](CCCC)(CCCC)CCCC`, which AC50 is on record?
The AC50 was 0.0436 µM (active).
